Bioassay records from PubChem.
FBA Mtb inh: Mtb FBA enzyme inhibitors, primary screen, biochemical, fluorescence, strain H37Rv. purified M. tuberculosis FBA, fluorescence read-out. inhibition, % at 1 µM. actives 2.3% (n = 360,000). AID 588726, 2011
Rv3671c protease: Rv3671c serine protease inhibitors, primary screen, biochemical, fluorescence polarization, M. tuberculosis H37Rv. P9WHR9. actives 0.048% (n = 320,000). inhibition, % at 5.96 µM; in the data active = inhibition above about 38%;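 also: extracellular domain of Rv3671c used as enzyme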
Target sequence (P9WHR9 whole entry, looked up, the tested form may be a part): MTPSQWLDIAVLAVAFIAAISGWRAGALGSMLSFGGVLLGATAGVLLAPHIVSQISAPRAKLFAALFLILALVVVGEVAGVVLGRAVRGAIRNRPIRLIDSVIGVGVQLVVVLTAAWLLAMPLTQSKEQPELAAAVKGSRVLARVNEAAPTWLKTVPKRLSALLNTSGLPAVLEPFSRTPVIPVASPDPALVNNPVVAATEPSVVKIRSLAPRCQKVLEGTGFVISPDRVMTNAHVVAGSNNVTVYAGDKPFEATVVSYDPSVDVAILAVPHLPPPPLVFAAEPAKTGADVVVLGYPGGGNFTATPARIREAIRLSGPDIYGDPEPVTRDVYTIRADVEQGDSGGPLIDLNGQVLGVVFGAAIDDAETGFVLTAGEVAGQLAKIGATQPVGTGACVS
GDH-TPI counter-1: GDH-TPI coupling enzyme inhibitors, primary screen, artefact control for M. tuberculosis FBA inhibitor project, biochemical, absorbance, full deck; inhibition, % at 4.8 µM; actives 1.2% (n = 360,000); GDH-TPI coupled enzyme counterscreen, NADH absorbance; AID 588335, 2011; in the data active = inhibition above about 30%
UGM FP inh: M. tuberculosis UGM enzyme inhibitors, primary screen, biochemical, fluorescence polarization, single point; UDP-galactopyranose mutase (Mycobacterium tuberculosis (strain ATCC 25618 / H37Rv)), …; purified UGM, fluorescence polarization probe displacement; inhibition, % at 10 µM; actives 0.06% (n = 320,000); AID 504406, 2011; in the data active = inhibition above about 10%, passing the limit was not always enough
Mtb FBA confirm: M. tuberculosis aldolase blockers, biochemical, fluorescence, strain H37Rv, confirmation; actives 78% (n = 5,600); purified M. tuberculosis FBA, fluorescence read-out; shares compounds with FBA Mtb inh; AID 651616, 2012; inhibition, % at 1 µM
GDH-TPI counter-2: GDH-TPI coupling enzyme inhibitors, artefact control for M. tuberculosis FBA inhibitor project, biochemical, fluorescence, high throughput; shares compounds with FBA Mtb inh; GDH-TPI coupled enzyme counterscreen; inhibition, % at 1 µM; actives 81% (n = 5,600); in the data active = inhibition above about 10%
GDH-TPI dose: GDH-TPI coupling enzyme inhibitors, dose response, artefact control for M. tuberculosis FBA inhibitor project, biochemical, fluorescence, IC50; shares compounds with FBA Mtb inh; GDH-TPI coupled enzyme assay, artifact counterscreen; IC50, µM; actives 79% (n = 170); call rule not given here
Hits are given with their value; i = inactive; nt = no result given; + = active, no number. An excerpt weighted towards active compounds, which were near 3.5% of everything screened. Rule as the data show it, unless noted: active = inhibition above about 27%; inactive = the rest.

SMILES | FBA Mtb inh | Rv3671c protease | GDH-TPI counter-1 | UGM FP inh | Mtb FBA confirm | GDH-TPI counter-2 | others
CCC1(c2ccccc2)NC(=O)N(CC(=O)N2CC(=O)Nc3ccccc32)C1=O (configuration not stated) | i | i | i | i | nt | nt
S=C(NCc1ccco1)N/N=C/c1ccccc1Cl | i | i | i | i | nt | nt
Cc1cccn2c(=O)c3cc(C(=O)NC4CCCC4)c(=N)n(Cc4ccc(F)cc4)c3nc12 | 60 | i | i | i | i | i
COCCNc1oc(/C=C/c2cccc(OC)c2)nc1S(=O)(=O)c1ccccc1 | 47 | nt | 32 | nt | 123 | 89
O=C1NC(c2ccccc2O)Nc2ccccc21 (configuration not stated) | 33 | i | i | i | i | 11
CCCC(=O)N1CCC1(C)C(=O)Nc1ccc2nccnc2c1 (configuration not stated) | 43 | nt | i | nt | 45 | 24
CC1CCCCN1C(=S)Nc1ccc2nc3n(c(=O)c2c1)CCCCC3 (configuration not stated) | 30 | i | i | i | 45 | 39
Cc1[nH]c2ccccc2c1-c1nc2ccccc2[nH]1 | i | i | i | i | nt | nt
Cc1ccc(/C=N/NC(=O)c2ccoc2C)s1 | i | i | i | i | nt | nt
Cc1ccc(C=NNC(=O)C(=O)Nc2ccc(Cl)c([N+](=O)[O-])c2)cc1 | i | nt | nt | nt | nt | nt
O=C(c1ccc(F)cc1)n1ccc(-c2cnc(-c3ccccc3)s2)n1 | 47 | i | i | i | 81 | 59
COc1ccc(O)c(C(=O)CC(=O)c2ccc(F)cc2)c1 | 81 | i | i | i | 79 | 52
c1cncc(-c2nc3ccccc3[nH]2)c1 | i | i | i | i | nt | nt
CCN(CC)C(=O)CSc1nc2c(sc(=S)n2Cc2ccco2)c(=O)n1-c1ccccc1 | i | i | i | i | nt | nt
O=C(C=C=Nc1ccccc1)C(=O)N=C=Cc1ccccc1 | i | i | i | i | nt | nt
CCn1c(/C=C/c2ccccc2)nc2ccccc2c1=O | i | i | i | i | nt | nt
CS(=O)(=O)c1nc(-c2ccccc2)c(-c2ccccc2)[nH]1 | i | i | i | i | nt | nt
Oc1cccc(Nc2c3ccccc3nc3ccccc23)c1 | 65.2 | i | i | i | i | 17.8
Cc1onc(-c2ccccc2Cl)c1C(=O)NCc1nnnn1-c1ccc(F)c(F)c1 | i | nt | i | nt | nt | nt
CCOC(=O)c1[nH]c2ccc(OC)cc2c1NC(=O)OC | 38 | i | i | i | + | 146
CCOC(=O)Nc1ccc(Oc2ccccc2)cc1 | i | i | i | i | nt | nt
COc1ccc2nc(SCC(=O)O)nc(C)c2c1 | 39 | i | i | i | 101 | 90
CCOC(=O)C1(C(=O)OCC)C(C)CC(=O)N1c1ccccc1OC (configuration not stated) | i | nt | i | nt | nt | nt
CC(=O)c1ccc2c(c1)N(Cc1ccccc1Cl)C(=O)C(C)S2 (configuration not stated) | i | nt | i | nt | nt | nt
COc1ccccc1CN(C)C(=O)c1cc(S(=O)(=O)N2CCCCCC2)ccc1OC | i | nt | i | nt | nt | nt
SMILES | FBA Mtb inh | Rv3671c protease | GDH-TPI counter-1 | UGM FP inh | Mtb FBA confirm | GDH-TPI counter-2 | others
Cc1ccccc1C(=O)Nc1ccc(C(=O)N/N=C/c2ccncc2)cc1 | i | i | i | i | nt | nt
Cc1c(OCC(=O)NCCCN2CCCC2=O)ccc2c3c(c(=O)oc12)CCCC3 | 29 | i | i | i | + | +
Cc1ccc(C2C3=C(CC(C)(C)CC3=O)Nc3onc(C)c32)cc1 (configuration not stated) | 46 | i | i | i | i | i
CCOc1ccccc1C(=O)Nc1ccc(-n2nncc2C(C)(C)C)cc1 | i | i | i | i | nt | nt
CC(C)CNC(=O)c1coc(=O)c(Br)c1 | i | i | i | i | nt | nt
CC(C)(C)c1ccc(C(=O)NCCc2ccccc2)cc1 | 27 | i | i | i | 111 | 93
CCCCn1c(-c2ccc(F)c(F)c2)nc2cc3[nH]c(=O)c(C(C)C)nc3cc21 | 51.9 | i | i | i | 113.3 | 92.1
Cc1ccc(S(=O)(=O)NCCc2cn3nc(C)c(C)nc3n2)cc1C | 64 | i | i | i | 159 | 159
O=C(NCC1CCCO1)C(=O)N/N=C/c1cc(Cl)ccc1O (configuration not stated) | i | i | i | i | nt | nt
CN(C)CCCNc1nc(-c2ccccc2)c2c(c1C#N)CC(C)(C)OC2 | 45 | i | i | i | 107 | 85
CCN(C[C@H]1N[C@@](CC)(C(=O)OC)[C@H]2C(=O)N(Cc3ccccc3)C(=O)[C@@H]12)C(=O)c1ccccc1 | i | i | i | nt | nt | nt
CCCCC1Cc2[nH]c(=S)[nH]c(=O)c2C(c2ccc(Cl)cc2)O1 (configuration not stated) | i | nt | nt | nt | nt | nt
COc1ccc(CC(=O)Nc2cccc(-c3cn4ccccc4n3)c2)cc1 | 31 | i | i | i | 123 | 86
C[C@@H]1C[C@H]2[C@@H]3C[C@H](F)C4=CC(=O)C=C[C@]4(C)[C@@]3(Cl)[C@@H](O)C[C@]2(C)[C@H]1C(=O)COC(=O)C(C)(C)C | i | i | i | i | nt | nt
Cc1ccnc(SCc2cn3c(C)cc(C)nc3n2)n1 | 100 | i | i | i | 46 | 48
COc1cc2ccccc2cc1C(=O)OCC(=O)c1c(N)n(C)c(=O)n(C)c1=O | 28 | i | i | i | 178 | 142
Cc1cc(C)n2cc(CSc3ncccc3C(=O)O)nc2n1 | 82 | i | i | i | 199 | 179
COc1cc(-c2nc(-c3ccccc3)c(-c3ccc(F)cc3)[nH]2)cc2c1OCO2 | 31 | i | i | i | 103 | 71
Cc1cccc(C)c1NC(=O)Nc1nnc([C@@H]2C[C@H](O)[C@@H](CO)O2)s1 | i | nt | i | nt | nt | nt
Cc1cc(=O)oc2cc(NC(=O)Cc3ccccc3[N+](=O)[O-])ccc12 | 63 | i | i | i | 30 | 19
Cc1ccc2nc3c(cc(C(=O)NCc4ccco4)c(=N)n3C3CCCC3)c(=O)n2c1 | 39 | i | i | i | 92 | 76
C=CCNc1nc(C(=O)OCC(=O)Nc2c(Cl)cccc2C(F)(F)F)cs1 | i | i | i | i | nt | nt
COC(=O)c1ccc(-c2ccc(/C=N/NC(=O)CC3(C)OCCCO3)o2)cc1 | 34.1 | i | i | i | + | 176.8
CC1(C(=O)Nc2cccnc2)Cc2c(-c3ccc4c(c3)OCO4)ccnc2O1 (configuration not stated) | 36.7 | nt | i | nt | 43.4 | 29.9
Cc1cccc(CNC(=O)c2ccccc2N)c1 | 58 | i | i | i | 137 | 102
N#Cc1c(-c2ccco2)cc(C2CC2)nc1N | 49.4 | i | i | i | i | i | GDH-TPI dose=2.61
